Most compounds without a hit are left out; they make up all but 2.2% or so of the library.
Cardio protect = protects H9c2 cardiomyocytes from peroxide injury; actives 0.63% (n = 360,000); protection from H2O2 cell death, % at 20 µM; AID 588492; H2O2 injury protection, ATPLite, 2 h;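 active means compounds giving at least 50% protection of heart cells from peroxide-induced death in the single-dose screen, raw or plate-pattern-corrected value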
beta cell repl = induces beta-cell replication in MIN6 cells; MIN6 cells proliferation, ATPlite luminescence, 48 h; cells starved in 0.2% serum; 100% = growth in 10% serum; proliferation, % at 10 µM; actives 0.29% (n = 330,000);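 active means compounds whose signal lies at least 3.5 SD above the mean of all wells on their plate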
hiPSC survival = increases survival of single human iPS cells. actives 0.044% (n = 360,000). AID 602274. hiPSC single-cell survival, ATPlite luminescence; 100% = ROCK inhibitor wells, 0% = DMSO. survival enhancement, % at 20 µM; in the data active means survival enhancement above about 18%;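 further: cells exposed to compounds for 16 hours before the ATP read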
Myeloid diff 2 = promotes myeloid progenitor differentiation | ER-HoxA9 myeloid progenitors, lysozyme-GFP differentiation, flow cytometry | calls only at 10 µM | actives 1% (n = 360,000) | AID 624256;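 active means normalized GFP-positive differentiation at or above the plate's own cutoff, the solvent-only control mean plus 3 SD; inconclusive means no clear call, values can overlap the other calls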;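 further: cells exposed to compound for four days before flow analysis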
ABCB6 inh 2 = human ABCB6 transporter inhibition; Q9NP58; actives 0.19% (n = 360,000); fluorescence ratio to DMSO, % at 10 µM; K562-ABCB6 porphyrin accumulation, flow cytometry, 1 h; active compounds read low;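 active means fluorescence ratio to DMSO below 75%, the collection mean minus 3 SD; inconclusive means too few cells collected in the well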;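 further: signal is porphyrin accumulated inside mitochondria; lower ratio means ABCB6 inhibition with less porphyrin fluorescence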
Target sequence (Q9NP58 whole entry, looked up): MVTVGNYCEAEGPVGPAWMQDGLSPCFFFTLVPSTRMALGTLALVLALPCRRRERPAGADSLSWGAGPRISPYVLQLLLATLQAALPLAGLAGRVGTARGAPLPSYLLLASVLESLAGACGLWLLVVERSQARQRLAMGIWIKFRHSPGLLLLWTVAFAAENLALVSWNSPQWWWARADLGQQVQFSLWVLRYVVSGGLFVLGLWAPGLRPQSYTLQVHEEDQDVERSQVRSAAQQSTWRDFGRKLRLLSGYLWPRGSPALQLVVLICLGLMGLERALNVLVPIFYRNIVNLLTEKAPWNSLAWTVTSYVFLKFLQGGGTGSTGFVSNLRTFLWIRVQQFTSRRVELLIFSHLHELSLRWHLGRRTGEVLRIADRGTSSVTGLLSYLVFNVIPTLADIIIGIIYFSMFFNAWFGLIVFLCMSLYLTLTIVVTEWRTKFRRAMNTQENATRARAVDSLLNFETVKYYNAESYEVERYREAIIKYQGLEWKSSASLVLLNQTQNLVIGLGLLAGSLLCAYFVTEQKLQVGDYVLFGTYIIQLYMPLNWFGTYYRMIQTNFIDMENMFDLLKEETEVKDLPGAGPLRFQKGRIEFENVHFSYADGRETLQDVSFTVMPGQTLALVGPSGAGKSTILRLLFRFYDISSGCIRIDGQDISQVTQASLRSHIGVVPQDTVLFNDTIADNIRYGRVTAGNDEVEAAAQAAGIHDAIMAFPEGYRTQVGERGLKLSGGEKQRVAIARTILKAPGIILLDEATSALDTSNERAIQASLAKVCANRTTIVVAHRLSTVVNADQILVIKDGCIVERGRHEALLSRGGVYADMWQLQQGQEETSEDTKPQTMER
Hits are given with their value; . = inactive; ? = inconclusive; / = not tested or not shown; + = active, no number.

SMILES	Cardio protect	beta cell repl	hiPSC survival	Myeloid diff 2	ABCB6 inh 2
CC(/C=C1\SC(=S)N(CC(=O)N2CCN(c3ccccc3)CC2)C1=O)=C\c1ccccc1	.	.	.	.	.
Cc1ccc2oc(C(=O)NCC(c3ccco3)N3CCCC3)c(C)c2c1 (centres undefined)	.	.	.	+	.
Cc1c(O)ccc(/C(Cc2ccc3ccccc3n2)=N\O)c1O	.	.	.	.	.
COC(=O)c1c(NC(=O)c2nc3ccccc3s2)sc2c1CCN(C(C)=O)C2	58	.	.	.	.
COc1cc(NC(=O)c2cc3c(C)nc4ccccc4c3o2)cc(OC)c1OC	66	.	.	?	.
CCOc1ccc2nc(SCC(=O)N3c4ccccc4Sc4ccccc43)c(C#N)cc2c1	.	.	.	+	.
N#Cc1c(C(F)(F)F)cc(-c2ccc(F)cc2)nc1SCC(=O)O	.	.	.	.	.
COc1cc(-c2cc(NC=O)c3ncc(-c4ccc(C(C)=O)cc4)n3c2)ccc1O	83	/	.	?	.
CCOc1cc(/C=C2\CN(CC)C/C(=C\c3ccc(O)c(OCC)c3)C2=O)ccc1O	.	.	.	/	.
COc1ccc(CN2C(=O)C(CC(=O)NCCCCc3ccccc3)CC(C(=O)N(C(C)C)C(C)C)=C2C)cc1 (centres undefined)	.	/	.	.	.
Cc1c(NC(=S)NC(=O)C(C)(C)C)c(=O)n(-c2ccccc2)n1C	.	.	.	.	.
O=C(N/N=C/c1cc([N+](=O)[O-])ccc1O)C(O)(c1ccccc1)c1ccccc1	61	.	.	.	.
O=C(NCc1cccnc1)c1cnn2ccccc12	.	.	.	.	.
C/C(=N\NC(=O)c1cc(-c2cccnc2)nc2ccccc12)c1ccc(O)cc1O	52	.	.	?	.
C[C@H](CO)N1C[C@H](C)[C@H](CN(C)S(=O)(=O)c2ccc(Cl)cc2)OCc2cnnn2CCCC1=O	.	/	.	.	.
O=C(O)C1CCN(Cc2cnn(-c3ccccc3)c2-n2cccc2)CC1	.	.	.	.	.
O=C1/C(=C\c2ccc(O)cc2)SC(=S)N1Cc1ccccc1	.	.	.	+	.
Cc1ccc(CNC(=O)CCc2nc3ccccc3c(=O)[nH]2)cc1	51	.	.	.	.
CCCCc1nc2cc(C(=O)NC(C)c3cnn(C)c3)ccc2o1 (centres undefined)	.	.	.	.	.
Cc1ccc(NC(=O)CSc2nccn2Cc2ccccc2)cc1C	.	.	.	.	.
C=CCn1c(=S)[nH]c2nc3c(cc2c1=O)CCCC3	.	.	.	.	70
Cc1cc([N+](=O)[O-])ccc1NC(=O)C(C)[n+]1ccccc1 (centres undefined)	.	.	.	.	.
CC1(C)N=C(N)N=C(N)N1c1cc(Cl)ccc1Cl	.	/	.	.	.
Cc1cc(O)c(C=Nc2ccc(N3CCOCC3)cc2)c(C)c1Cl	83	.	.	.	.
Cc1cccc(-n2[nH]c(C)c(C=Nc3ccc4[nH]c(=O)[nH]c4c3)c2=O)c1	56	.	.	.	.
SMILES	Cardio protect	beta cell repl	hiPSC survival	Myeloid diff 2	ABCB6 inh 2
Cn1cc(S(=O)(=O)CC(=O)Nc2ccc3c(c2)OCCO3)c2ccccc21	.	.	.	.	.
Cc1ccc2sc(NNC(=O)c3cc(=O)c4ccccc4o3)nc2c1C	56	.	.	.	.
O=C1C=C(c2cccc(Br)c2)C[C@@H](c2ccc(Cl)cc2)C1	.	.	.	.	.
Cc1cc(Cl)c(S(=O)(=O)Nc2ccc3c(c2)OCCO3)cc1OCC(=O)NC1CCCCC1	.	.	.	.	73
COc1cc2c3nnc(-c4ccc(F)cc4)c-3cn(Cc3ccccc3F)c2cc1OC	.	/	.	+	.
C#CCOCCOCCOCCNc1nc(N2CCN(C(=O)[C@H](CCC(=O)O)n3cc(C(N)[C@H](C)CC)nn3)CC2)nc(N2CCN(C(=O)[C@H](Cc3cc4ccccc4[nH]3)n3cc(C(N)[C@H](C)CC)nn3)CC2)n1 (some centres undefined)	/	.	/	/	/
N#Cc1ccc(-c2ccco2)nc1SCC(=O)c1ccc(Cl)cc1	.	.	.	+	.
CCOc1ccc(NC(=O)CCNS(=O)(=O)c2ccc3c(c2)c(=O)n(C)c(=O)n3C)cc1	.	.	.	.	.
COc1ccccc1NS(=O)(=O)c1cc([N+](=O)[O-])ccc1N/N=C/c1c(C)[nH]c2ccccc12	.	.	.	+	.
O=C(CCc1nc2ccccc2c(=O)[nH]1)Nc1nnc(SCc2ccc(Cl)cc2)s1	.	.	.	.	.
C=CCn1c(C)c(/C=C/c2cc[n+](C)cc2)c2ccccc21	.	.	.	+	.
Cc1nn(-c2ccccc2)c(N2CCCC2)c1/C=N/NC(=O)c1cc(-c2cccnc2)nc2ccccc12	59	.	.	.	.
Cc1ccc(C)c(OCc2cc(C(=O)NC(C)c3cnn(C)c3)no2)c1 (centres undefined)	.	.	.	.	.
CCn1c(O)c(/C=N/N=C/c2ccccc2)c2ccc(C3=NNC(=O)CC3)cc21	76	.	.	.	.
CCOC(=O)c1c(C)[nH]c(C)c1C(=O)COc1ncnc2cc([N+](=O)[O-])ccc12	65	.	.	.	.
CCN(CC)c1ccc2cc(C(C)=O)c(=O)oc2c1	.	.	.	.	.
CCOC(=O)NN1C(=O)c2ccccc2NC1(C)C	.	.	.	.	.
CCOC(=O)NC(=O)CSc1nc(C)cc(C(F)(F)F)c1C#N	.	.	.	+	.
CCc1ccccc1NC(=O)Cc1ccc(-n2cccc2)cc1	.	.	.	.	.
Cc1ccc(CCNC(=O)CN2C(=O)COc3ccccc32)cc1	.	.	.	.	.
O=C(CCN1C(=O)NC2(CCCC2)C1=O)Nc1ccc(-c2nc3ccccc3s2)cc1	.	.	.	+	.
COc1ccc(NC(=O)/C(Cl)=C(/Cl)S(=O)Cc2ccccc2)cn1 (centres undefined)	.	.	.	?	25.0
CCN1/C(=C/c2cc[n+](C)cc2)C=Cc2cc(C)ccc21	.	/	.	+	.
CCOC(=O)c1[nH]cnc1N=Nc1c(O)ccc2ccccc12	65	/	.	?	.
CCOc1ccc(NC(=O)CN(C)C(=O)CCc2nc3ccccc3c(=O)[nH]2)cc1OCC	.	/	.	.	.
SMILES	Cardio protect	beta cell repl	hiPSC survival	Myeloid diff 2	ABCB6 inh 2
CC1(c2ccccc2)NC(=O)N(CC(=O)N(c2ccccc2)C2CCS(=O)(=O)C2)C1=O (centres undefined)	.	.	.	.	.
COCCNC(=O)NC(=O)COC(=O)c1ccc2[nH]c3c(c2c1)CCCC3	.	.	.	.	.
Cc1ccc(N)c(C(=O)CCCCC(=O)O)c1	.	.	.	+	.
O=C(CCn1c(=O)oc2ccccc21)N(Cc1ccccc1)c1ccccc1	73.4	.	.	.	.
O=[N+]([O-])c1ccc(CSc2nnc(Cc3ccccc3)n2-c2ccc(F)cc2)cc1	.	.	.	+	.
Cc1cc2c(SCC(=O)N3CCN(c4ccccc4)CC3)ncnc2s1	.	.	.	.	.
CCOC(=O)c1c(C)[nH]c(C)c1C(=O)COC(=O)/C=C/c1ccc(OC(F)F)cc1	.	.	.	+	.
Cc1nc(N2CCN(S(=O)(=O)c3cccc4nonc34)CC2)c2c3c(sc2n1)CCCC3	49	.	.	.	.

Screening results: PubChem BioAssay, several laboratories
